From PubChem BioAssay (Tox21) come the findings set out here.

Assay [1] can be described thus: A CellTox Green Cytotoxicity Assay to monitor cytotoxicity in HepG2 cells - 8 hour (AID 1224890). Note: nearly all actives have a fitted effect of over 45% in size. Note: potency is the fitted concentration of half-maximal effect. The essentials: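 Read-out is fluorescence of a cyanine dye excluded from live cells that stains DNA of dead HepG2 cells, with signal proportional to cytotoxicity. Plates were read at 0, 8, 16, 24, 32 and 40 h after compound addition.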
Assay [2] is described as follows: qHTS assay to identify small molecule antagonists of the estrogen receptor alpha (ER-alpha) signaling pathway using the BG1 cell line in the presence of 0.1 nM 17-beta-estradiol - cell viability counter screen (AID 1259241). Note: nearly all actives have a fitted effect of over 40% in size. Note: potency is the fitted concentration of half-maximal effect. Put shortly: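 VM7Luc4E2 cells (endogenous full-length ER-alpha, 4xERE-luciferase), cultured 5 days in charcoal-stripped serum, exposed to compounds with 0.1 nM 17beta-estradiol (final) for 22 hr at 37C. Viability read in same wells as live-cell protease fluorescence after 30 min.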

A short description of assay [3]: qHTS assay to identify small molecule antagonists of the androgen receptor (AR) signaling pathway using the MDA cell line in the presence of 0.5 nM R1881 - cell viability counter screen (AID 1259242). Note: nearly all actives have a fitted effect of over 45% in size. Note: potency is the fitted concentration of half-maximal effect. The essentials:
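Counter screen for cytotoxicity run in the same wells as the AR antagonist reporter screen: MDA-kb2 cells were treated 16 hr with test compounds and 0.5 nM R1881, then live-cell protease activity was measured by fluorescence.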
A general note: qHTS replaces the single test concentration by a dilution series.

Assay [4] is described as follows: qHTS assay to identify small molecule HDAC inhibitors (AID 1259364). Note: nearly all actives have a fitted effect of over 45% in size. Note: potency is the fitted concentration of half-maximal effect. The essentials: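 Luminescence from a cell-permeant luminogenic class I/II HDAC substrate reports endogenous deacetylase activity in intact HCT-116 cells treated with compounds for 2 h.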
Assay [5] can be described thus: qHTS assay to identify small molecule HDAC inhibitors - cell viability counter screen (AID 1259365). Note: series mostly up to about 92 µM; nearly all actives have a fitted effect of over 50% in size. The essentials: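 Wild-type HCT-116 cells, 1,500/well, cultured overnight, then compound-treated 2 h at 37 C. Viability measured as ATP luminescence with CellTiter-Glo after 30 min at room temperature.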
A short description of assay [6]: qHTS assay to identify small molecule agonists of the sonic hedgehog signaling (Shh) pathway - cell viability counter screen (AID 1259366). Note: nearly all actives have a fitted effect of over 50% in size. Note: potency is the fitted concentration of half-maximal effect. Put shortly: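 NIH/3T3-derived Gli1-Luc reporter cells, 2,000 per well, received compound after 4 h and were treated about 23 h at 37C. Viability measured in the same wells by CellTiter-Fluor fluorescence after 1 h.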
Assay [7] is described as follows: qHTS assay to identify small molecule antagonists of the sonic hedgehog signaling (Shh) pathway - cell viability counter screen (AID 1259367). Note: nearly all actives have a fitted effect of over 55% in size. Note: potency is the fitted concentration of half-maximal effect. Put shortly:
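After a 4 hr settling period, 3T3 Gli1-Luc cells were treated with DMSO-dissolved chemicals and conditioned medium, kept 24 hr at 37C in 5% CO2, and assayed for viability by CellTiter-Fluor fluorescence following 1 hr reagent incubation.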

In assay [8] the target is Estrogen receptor (Homo sapiens) (UniProt P03372). In words: qHTS assay to identify small molecule antagonists of the estrogen receptor alpha (ER-alpha) signaling pathway using the BG1 cell line in the presence of 0.1 nM 17-beta-estradiol (AID 1259244). Note: nearly all actives have a fitted effect of over 50% in size. Note: potency is the fitted concentration of half-maximal effect. Put shortly: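 Cells: VM7Luc4E2, endogenous ER-alpha, 4x ERE-luc stable. Pre-culture 5 d, phenol red-free, charcoal-stripped FBS. Plated 24 h, compound + E2 0.1 nM final, 22 h 37C/5% CO2. Readout ONE-Glo luminescence.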

Assay [9] can be described thus: qHTS assay to identify small molecule phospholipidosis (PLD) inducers (AID 1259344; active = well fitted curve in the direction sought with a large enough effect; an effect the other way counts as inactive or inconclusive). The essentials: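 HepG2 cells grown on collagen I take up LipidTOX Red while exposed to compound for 24 h; after fixation they are imaged at 20x and pit metrics are extracted.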
Assay [10] has as its target Androgen receptor (Homo sapiens) (UniProt P10275). In words: qHTS assay to identify small molecule antagonists of the androgen receptor (AR) signaling pathway using the MDA cell line in the presence of 0.5 nM R1881 (AID 1259243). Note: nearly all actives have a fitted effect of over 50% in size. Note: potency is the fitted concentration of half-maximal effect. Put shortly: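 Luciferase luminescence is the read-out: compounds are tested for suppressing 0.5 nM R1881-driven MMTV reporter activity in MDA-kb2 cells after 16 hr at 37C.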

Values without a mark were called inactive. Records with an inconclusive call do not appear. The source made the active and inactive calls. Unless noted, calls come from the whole dose curve; as a rule, active = well fitted curve in the direction sought with a large enough effect in the repeat runs; inconclusive = weak or mixed curves; inactive = no such curve, though single readings can be large; an effect the other way counts as inactive or inconclusive.
% is set by controls: 0 for no effect and ±100 for the full control effect.

Sequence of Estrogen receptor (Homo sapiens) (P03372 whole entry, looked up): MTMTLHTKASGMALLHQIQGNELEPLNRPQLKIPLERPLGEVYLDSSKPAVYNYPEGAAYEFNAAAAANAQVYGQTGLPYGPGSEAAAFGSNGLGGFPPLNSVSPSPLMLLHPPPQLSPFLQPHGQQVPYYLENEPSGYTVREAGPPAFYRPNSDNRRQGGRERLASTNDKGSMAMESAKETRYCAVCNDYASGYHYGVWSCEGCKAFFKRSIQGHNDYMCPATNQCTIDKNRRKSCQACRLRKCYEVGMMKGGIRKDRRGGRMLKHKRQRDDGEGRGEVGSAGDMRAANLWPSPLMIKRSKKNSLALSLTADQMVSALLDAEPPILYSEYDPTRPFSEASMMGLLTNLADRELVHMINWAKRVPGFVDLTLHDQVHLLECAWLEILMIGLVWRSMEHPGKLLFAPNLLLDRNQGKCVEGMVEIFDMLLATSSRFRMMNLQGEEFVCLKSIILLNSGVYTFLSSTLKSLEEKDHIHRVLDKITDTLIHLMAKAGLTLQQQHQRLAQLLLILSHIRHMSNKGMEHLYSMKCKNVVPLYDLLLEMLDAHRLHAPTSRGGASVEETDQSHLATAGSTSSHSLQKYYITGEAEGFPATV
Sequence of Androgen receptor (Homo sapiens) (P10275 whole entry, looked up): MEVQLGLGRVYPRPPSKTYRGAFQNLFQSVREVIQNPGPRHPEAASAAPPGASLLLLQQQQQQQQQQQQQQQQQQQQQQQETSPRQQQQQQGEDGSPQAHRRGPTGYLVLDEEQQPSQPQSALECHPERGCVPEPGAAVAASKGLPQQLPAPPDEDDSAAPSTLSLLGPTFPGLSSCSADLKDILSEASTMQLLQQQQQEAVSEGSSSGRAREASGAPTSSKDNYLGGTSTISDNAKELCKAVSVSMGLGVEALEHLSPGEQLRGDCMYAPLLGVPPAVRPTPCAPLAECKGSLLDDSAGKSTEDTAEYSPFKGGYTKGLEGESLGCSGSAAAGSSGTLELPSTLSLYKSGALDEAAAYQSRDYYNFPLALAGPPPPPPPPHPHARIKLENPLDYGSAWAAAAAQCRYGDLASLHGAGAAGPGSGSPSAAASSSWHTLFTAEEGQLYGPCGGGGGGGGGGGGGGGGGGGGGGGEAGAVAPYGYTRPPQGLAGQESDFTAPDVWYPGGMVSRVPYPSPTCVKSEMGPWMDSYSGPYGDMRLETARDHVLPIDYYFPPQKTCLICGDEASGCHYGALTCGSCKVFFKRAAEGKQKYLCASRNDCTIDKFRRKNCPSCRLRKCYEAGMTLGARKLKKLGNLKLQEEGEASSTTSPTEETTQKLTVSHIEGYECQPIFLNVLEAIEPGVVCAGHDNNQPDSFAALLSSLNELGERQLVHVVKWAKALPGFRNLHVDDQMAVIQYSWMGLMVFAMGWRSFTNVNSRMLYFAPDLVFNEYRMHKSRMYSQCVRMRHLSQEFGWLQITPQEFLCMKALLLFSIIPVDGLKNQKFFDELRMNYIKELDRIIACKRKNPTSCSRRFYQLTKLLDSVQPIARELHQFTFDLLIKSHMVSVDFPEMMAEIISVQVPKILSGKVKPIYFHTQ

As for `CCCCCCOC(=O)C(C)C`, the Potency result in assay [1], in assay [2], in [3], in assay [4], in assay [5] and in assay [6] was “inactive” throughout. Besides, the Potency result in [7] is “inactive”.
With `CC1C2CC(CC2C2CCCC(O)C2)C1(C)C` (configuration not stated), the Potency in [1] was 43.6 µM (active). For the same compound, the Potency entry in assay [2], in assay [3], in assay [4] and in [7] was “inactive” in each case.
For `Nc1ccc(C(=O)OCCCOC(=O)c2ccc(N)cc2)cc1`, the Potency entry in assay [1], in assay [2], in assay [3], in [4], in [6] and in [7] was “inactive” throughout.
For `COc1cc2c(N3CCN(C(=O)Nc4ccc(OC(C)C)cc4)CC3)ncnc2cc1OCCCN1CCCCC1`, the Potency result in [1], in assay [2], in assay [8], in assay [4] and in assay [5] was “inactive” throughout.
In the case of `CC(CCc1ccc2c(c1)OCO2)NN` (configuration not stated), the Potency entry in assay [1], in assay [2], in assay [8], in [4], in assay [5] and in [6] was “inactive” throughout. The Potency entry in assay [7] was “inactive”. Moreover, the compound was classed as inactive in assay [9].
On to `CCOC(=O)OCC`, for which the Potency entry in assay [1], in [2], in assay [8], in assay [4], in [5] and in assay [6] was “inactive” in each case.
Consider `CC(C)C(OC(=O)c1ccccc1)C(C)(C)COC(=O)c1ccccc1` (configuration not stated), for which the Potency result in assay [1], in assay [2], in assay [3], in assay [4], in [5] and in assay [6] was “inactive” in each case. Besides, the Potency entry in assay [7] is “inactive”.
`C1COCO1`: the Potency result in assay [1], in [2], in assay [8], in assay [4], in assay [5] and in [6] was “inactive” in each case. The Potency entry in [7] was “inactive”.
Consider `O=C(C(=O)c1ccccc1)c1ccccc1`, for which the Potency result in assay [1], in assay [2], in assay [3], in assay [4] and in assay [6] was “inactive” each time.
On to `O=C(N/N=C/c1ccc([N+](=O)[O-])o1)c1ccc(O)cc1`, for which the Potency result in assay [1] and in assay [4] was “inactive” each time. Also, the Potency is 26.6 µM (active) in assay [2], 26.6 µM (active) in [8], 29.8 µM (active) in assay [6] and 18.8 µM (active) in assay [7]. In [9], the call was inactive.
`O=[N+]([O-])c1cccc(S(=O)(=O)NCCNS(=O)(=O)c2cccc([N+](=O)[O-])c2)c1`: the Potency result in [1], in assay [2], in [8], in assay [4], in assay [5] and in assay [6] was “inactive” throughout. In addition, in assay [7], the Potency result is “inactive”. In addition, in assay [9], the result was inactive.
As to `COC(=O)c1cc(Cl)ccc1NS(=O)(=O)C(F)(F)F`, the Potency result in assay [1], in [2], in assay [4], in [5], in assay [6] and in [7] was “inactive” throughout.
Regarding `O=C(N[C@@H](c1ccccc1)[C@@H]1CCCCN1)c1cccc(C(F)(F)F)c1Cl`, the Potency entry in [1], in assay [2], in [4] and in assay [5] was “inactive” in each case. Further, the Potency in assay [6] is 30.6 µM (active).
Consider `CCC(=O)OC/C=C/c1ccccc1`, for which the Potency entry in [1], in assay [2], in assay [8], in assay [4], in [5] and in assay [6] was “inactive” throughout. In addition, in [7], the Potency entry is “inactive”.
For the compound `CC1CC(=O)NN=C1c1ccc(NCC(C)(C)NCC(O)COc2cc(Cl)ccc2C#N)cc1` (configuration not stated), the Potency entry in assay [1], in assay [2], in assay [8], in assay [4], in assay [5] and in assay [6] was “inactive” in each case. Besides, the Potency entry in assay [7] is “inactive”.
As to `C[Si](NC1CCCCC1)(NC1CCCCC1)NC1CCCCC1`, the Potency entry in assay [1], in assay [2], in assay [8], in assay [5], in assay [6] and in assay [7] was “inactive” throughout.
In the case of `Cc1cc2nc3ccc(=[N+](C)C)cc-3sc2cc1N`, the Potency result in assay [1] and in assay [7] was “inactive” each time. Further, the Potency is 2.66 µM (active) in assay [3]; 1.5 µM (active) in assay [10]; 26.6 µM (active) in assay [8]; 10.6 µM (active) in assay [4]; 9.44 µM (active) in assay [6]. Moreover, the PLD induction in assay [9] is -3.22% [at 0.306 µM].
On to `O=Cc1c(Cl)cccc1Cl`, for which the Potency result in assay [1], in assay [2], in assay [8], in assay [5], in assay [6] and in assay [7] was “inactive” in each case.
Consider `CCOC(=O)C(C)Oc1ccc(Oc2nc3ccc(Cl)cc3o2)cc1` (configuration not stated), for which the Potency entry in assay [1], in assay [2], in assay [4], in [6] and in [7] was “inactive” throughout.
Take `COCc1c(C(C)C)nc(C(C)C)c(/C=C/[C@@H](O)C[C@@H](O)CC(=O)O)c1-c1ccc(F)cc1`: the Potency result in assay [1], in assay [3], in [8], in assay [5], in assay [6] and in assay [7] was “inactive” each time. The outcome in assay [9] was inactive.
On to `CC(=O)OCC(=O)[C@H]1CC[C@H]2[C@@H]3CCC4=CC(=O)CC[C@]4(C)[C@H]3CC[C@]12C`, for which the Potency result in assay [1], in assay [3], in [10], in assay [8], in [6] and in assay [7] was “inactive” each time.
As for `Cc1ccccc1N1C(=O)c2cc(S(N)(=O)=O)c(Cl)cc2NC1C` (configuration not stated), the Potency entry in assay [1], in assay [2], in assay [4], in assay [5] and in [6] was “inactive” throughout. Besides, in assay [9], the compound was called inactive.
Regarding `CC(C)C(=O)O`, the Potency entry in assay [1], in assay [2], in assay [8], in [4], in [5] and in assay [6] was “inactive” each time. Moreover, the Potency result in assay [7] is “inactive”.
`CSc1ccc(Oc2ccc(S(N)(=O)=O)cc2CN(C)C)cc1C`: the Potency result in assay [1], in assay [2], in assay [4], in assay [5] and in assay [7] was “inactive” in each case. Further, the Potency in [8] was 68.6 µM (active).
In the case of `CC1(C)C2=CCCC(C)(C)[C@]23CC[C@H]1C3`, the Potency entry in assay [1], in assay [2], in assay [4], in [5], in assay [6] and in assay [7] was “inactive” in each case.
Turning to `O=C(O)c1ccc(CO)o1`, the Potency result in [1], in assay [2], in assay [4], in assay [5], in assay [6] and in assay [7] was “inactive” each time.
On to `C=CC(=C)CCCC(C)(C)OC(C)=O`, for which the Potency result in assay [1], in assay [2], in assay [5], in assay [6] and in assay [7] was “inactive” each time.
As for `Oc1ccc(Nc2ccccc2)cc1`, the Potency entry in [1], in [2], in assay [8], in assay [5], in assay [6] and in [7] was “inactive” throughout.
Take `CCOC(=O)CC(=O)C(=O)OCC`: the Potency result in assay [1], in [2], in [4], in [5], in assay [6] and in assay [7] was “inactive” in each case.
